High-throughput results from PubChem.
GLP1R cytotox: qHTS of GLP-1 Receptor Inverse Agonists: Cytotox Screen | hit rate 0.13% among 410,000 | HEK293 cAMP-luciferase reporter cells, luminescence, 24 h | Potency, µM (highest dose often 38.3 µM), hits mostly inhibitors | AID 624418, 2012;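 further: loss of luciferase light is scored as toxicity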
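Cells in DMEM/10% Nu serum/1% pen-strep, 1536-well format. Pre-incubated 12 h, dosed with 23 nL compound, incubated a further 24 h. Luciferase detection, 12 min at room temp, luminescence.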
TSHR antag: Antagonists of the Thyroid Stimulating Hormone Receptor: HTS campaign | TSHR-expressing cells, TSH-stimulated cAMP HTRF, 2 h; hits give low values | activity change, negative = inhibition, % at 11.5 µM | Thyrotropin receptor (Homo sapiens), P16473 | hit rate 0.2% among 330,000;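 active means activity change below a set negative limit, meaning inhibition stronger than a set level, cut at about -70% in these data; inconclusive means activity change between two set negative limits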
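Competitive HTRF cAMP read-out (cryptate anti-cAMP antibody, cAMP-d2; 30 min, room temperature) in freshly harvested TSHR cells. Compounds added before TSH at EC80 (4nM final), followed by 2 hours' incubation at 37 deg C.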
GLP1R inv ag: qHTS of GLP-1 Receptor Inverse Agonists (Inhibition Mode) | Potency, µM (series often up to 38.3 µM), hits mostly inhibitors | HEK293 GLP-1R CRE-luciferase, luminescence, 24 h; GLP-1R form is constitutively active | AID 624417, 2012 | hit rate 1.6% among 410,000; further: nearly all actives have a fitted effect of over 55% in size
Target sequence (P43220 whole entry, looked up): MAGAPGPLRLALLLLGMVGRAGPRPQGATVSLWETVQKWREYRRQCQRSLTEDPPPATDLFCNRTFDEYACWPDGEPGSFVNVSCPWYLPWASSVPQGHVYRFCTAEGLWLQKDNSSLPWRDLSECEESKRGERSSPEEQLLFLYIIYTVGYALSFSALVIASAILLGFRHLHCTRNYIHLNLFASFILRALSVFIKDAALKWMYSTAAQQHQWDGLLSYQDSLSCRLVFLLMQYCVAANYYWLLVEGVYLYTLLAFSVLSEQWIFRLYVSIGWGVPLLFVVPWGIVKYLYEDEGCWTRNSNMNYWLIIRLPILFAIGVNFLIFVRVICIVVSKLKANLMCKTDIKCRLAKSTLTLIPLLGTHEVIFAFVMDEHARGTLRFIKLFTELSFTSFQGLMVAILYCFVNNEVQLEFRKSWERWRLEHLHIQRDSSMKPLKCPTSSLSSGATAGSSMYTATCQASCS
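Assay principle: reduced luminescence from a cAMP-responsive reporter in HEK293 cells co-expressing a constitutively active GLP-1R. Conditions: 24 hr compound incubation, 37 deg C, 5% CO2.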
PTHR1 ag: qHTS for PTHR1 Agonists: Primary Screen; Parathyroid hormone/parathyroid hormone-related peptide receptor (Homo sapiens), Q03431; HEK293 GP2 PTHR1 cells, GloSensor cAMP luminescence, 1 h; hit rate 0.075% among 410,000; Potency, µM (series often up to 115 µM), most hits filed as activators; further: nearly all actives have a fitted effect of over 55% in size
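HEK-293-derived GP2 cells expressing PTHR1 and a GloSensor cAMP reporter, 3,000/well, plated overnight, given luciferin plus IBMX (each 0.5 mM as added) for 1 h at 37 °C, then compound for 1 h at 37 °C. Luminescence was read after 15 min at room temperature.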
GLP1R ag: qHTS of GLP-1 Receptor Agonists; Potency, µM (highest dose often 45.6 µM), hits mostly activators; HEK293 GLP-1R CRE-luciferase, luminescence, 4-6 h; cells express a hypersensitive GLP-1R form; hit rate 0.007% among 380,000
A number is an active result; i = inactive; ? = inconclusive; nt = not tested or not shown. Shown are actives, neighbours in structure and some others; about 1.8% of the full set was active somewhere. Unless noted, the call rests on the fitted dose curve; in most records, active means well fitted curve in the direction sought with a large enough effect; inconclusive means small, poorly fitted or top-dose-only effect, or another doubt; inactive means no such curve, though single readings can be large; an effect the other way counts as inactive or inconclusive.

SMILES	GLP1R cytotox	TSHR antag	GLP1R inv ag	PTHR1 ag	GLP1R ag
COc1cc(-c2cc(C(=O)Nc3ccc(S(=O)(=O)NCc4ccco4)cc3)c3ccccc3n2)cc(OC)c1OC	i	i	2µM	i	i
O=C(COc1ccc(Br)cc1Br)NC(=O)NC1CCCC1	i	i	?	i	i
CCOc1ccc(-n2c(C)nc3cc(C(=O)NCc4ccc(C)cc4)ccc32)cc1	i	nt	?	i	nt
O=C(c1ccc2c(c1)CCC2)N1CCN(Cc2c(F)cccc2Cl)CC1	i	nt	10µM	i	i
COc1ccc(C(=O)NC(C(=O)N2CCN(C/C=C/c3ccccc3)CC2)C(C)C)cc1 (centres undefined)	i	nt	i	i	i
CCC(=O)OC1CCC2C3CCc4cc(O)ccc4C3CCC12C (centres undefined)	nt	nt	nt	nt	i
Cc1ccc(CNc2oc(-c3ccco3)nc2S(=O)(=O)c2ccccc2)cc1	i	i	10µM	i	i
CN(C)CCOc1ccccc1Cc1ccccc1 (tested in a mixture with another compound)	nt	nt	nt	nt	i
Cn1c(/C(C#N)=C/c2ccc(C(F)(F)F)cc2)nc2ccccc21	i	nt	i	i	nt
O=C(COc1ccccc1-c1ccccc1)N/N=C/c1ccc2ccccc2c1	?	i	1µM	i	i
CCCCOc1ccc(Cn2c(=O)sc3ccccc32)cc1OC	i	nt	?	i	nt
COc1ccc(NC(=O)C2CCC(CNS(=O)(=O)c3csc(C(N)=O)c3)CC2)cc1 (centres undefined)	i	nt	i	i	nt
CN1C2CCC1CC(N(CCc1ccccc1)C(=O)c1ccc(Cl)cc1)C2 (centres undefined)	i	i	10µM	i	i
CCCCCCN1C[C@@H](n2cc(COC(=O)c3ccccc3)nn2)[C@H](O)C[C@@H]1c1ccc(OC)cc1	i	nt	14µM	i	i
COc1ccc(Cl)cc1NC(=O)CN(c1cccc(C)c1C)S(=O)(=O)c1ccccc1	i	nt	?	i	i
C[C@H]1[C@@H](OC(=O)CCC(=O)O)OC2OC3(C)CC[C@H]4[C@H](C)CC[C@@H]1[C@@]24OO3 (some centres undefined)	nt	nt	nt	nt	i
CCOc1cc(C(=O)NCC(C)(C)CNC(=O)c2cc(OCC)c(OCC)c(OCC)c2)cc(OCC)c1OCC	i	nt	10µM	i	i
CCOc1ccc2nc(NS(=O)(=O)Cc3ccccc3)sc2c1	?	i	10µM	i	i
COc1ccc(NC(=O)C2C(c3ccccc3)C2(Cl)Cl)cc1 (centres undefined)	i	i	10µM	i	i
CCc1ccc(Sc2cc(C(=O)NCc3cccc(OC)c3)c3ccccc3n2)cc1	i	nt	10µM	i	i
Clc1ccc(CSc2nnc(-c3ccc4c(c3)OCO4)o2)cc1	i	i	i	i	i
Oc1ccc(NC(=S)N=Nc2c(O)[nH]c3ccccc23)cc1	?	i	i	i	i
COc1ccc(CSc2nnc(Cc3sc(-c4ccccc4)nc3-c3ccccc3)o2)cc1	i	i	10µM	i	i
COc1ccc(C=C2C(=O)OC(C)(C)OC2=O)cc1OC	i	i	i	i	i
CCC/C(=C1/c2ccccc2C(=O)N1c1ccccc1)c1ccc(O[C@@H]2CCCCO2)cc1	i	i	13µM	i	i
SMILES	GLP1R cytotox	TSHR antag	GLP1R inv ag	PTHR1 ag	GLP1R ag
CCOC(=O)c1[nH]c2c(c1Cc1ccccc1)C(=O)CC(c1ccc(C(C)(C)C)cc1)C2 (centres undefined)	i	nt	11µM	i	nt
CC1CN(C(=O)CCC(=O)NCc2ccccc2)c2cc(Cl)ccc2O1 (centres undefined)	i	i	10µM	i	i
Cc1cc(C)cc(NC(=O)Nc2cc(S(=O)(=O)N(C)C)ccc2C)c1	i	i	10µM	i	i
CC[C@H]1OC(=O)[C@H](C)[C@@H](O[C@H]2C[C@@](C)(OC)[C@@H](O)[C@H](C)O2)[C@H](C)[C@@H](O[C@@H]2O[C@H](C)C[C@H](N(C)C)[C@H]2O)[C@](C)(O)C[C@H](C)C(=NOCOCCOC)[C@H](C)[C@@H](O)[C@]1(C)O	nt	nt	nt	nt	i
COc1ccc(Nc2nc(NCC3CCCO3)c3ccccc3n2)c(OC)c1 (centres undefined)	i	i	?	i	i
COc1ccc(-c2cnc(C)o2)cc1S(=O)(=O)Nc1c(C)cc(C)cc1C	i	nt	i	i	nt
COc1ccc(-c2csc(N(CCCN(C)C)C(=O)c3ccccc3C)n2)cc1	?	?	2.8µM	i	i
Clc1cc(Cl)c(OCC#CI)cc1Cl	nt	nt	nt	nt	i
Cc1oc(-c2ccc(Cl)cc2)nc1CSCC(=O)NC1CCN(Cc2ccccc2)CC1	i	i	?	i	i
O=C(CNc1cccc(S(=O)(=O)N2CCCC2)c1)Nc1cccc(F)c1	i	i	?	i	i
O=S(=O)(c1cccc(Cl)c1Cl)N1CCN(C(=S)NCCCN2CCOCC2)CC1	i	i	7.1µM	i	i
Cc1cc2oc(C(=O)N(Cc3ccc(N(C)C)cc3)CC3CCCO3)c(C)c2cc1Cl (centres undefined)	i	nt	i	i	nt
Cc1ccc(-c2nc(NCCCN(C)C)c3ccccc3n2)cc1	i	nt	10µM	i	i
COc1ccc(Cl)cc1NC(=O)CSC1=Nc2ccccc2C2=NC(CC(=O)NC3CCCCC3)C(=O)N12 (centres undefined)	i	nt	i	i	nt
Cc1nnc(N2CCN(c3ccccc3F)CC2)c2c1nnn2Cc1ccccc1	i	nt	i	i	nt
CCCCC/C(C=O)=C/c1ccccc1	nt	nt	nt	nt	i
COc1ccc(CC(=O)NCc2nn(-c3ccccc3)nc2C)cc1OC	i	i	i	i	i
Cc1ccc2onc(CNC(=O)N(C)Cc3ccccc3)c2c1	i	nt	i	i	nt
CC(NC(=S)Nc1ccccc1Cl)C(c1ccccc1)N1CCOCC1 (centres undefined)	10µM	i	?	i	i
Cc1ccc(C)c(NC(=O)Cn2ncc3c([nH]c4ccccc43)c2=O)c1	i	nt	i	i	nt
Cc1cc(N2CCN(C)CC2)nc(-c2ccccc2O)n1	i	i	4µM	i	i
CCc1ccc(-n2nc3ccc(NC(=O)c4cc(Cl)c(OC)c(Cl)c4)cc3n2)cc1	i	nt	i	i	i
O=C(Nc1ccc(OCC(F)(F)C(F)F)c(C(F)(F)F)c1)c1ccc(Cl)cc1	i	nt	3.5µM	i	i
CC(C)(C)c1nnc(NS(=O)(=O)c2ccccc2)s1	nt	nt	nt	nt	i
C=C1C[C@@]23CC[C@H]4[C@@](C)(CCC[C@@]4(C)C(=O)O)[C@@H]2CC[C@]1(O)C3	nt	i	nt	nt	nt
COC(=O)[C@@H]1C[C@]2(OC(=O)c3ccccc3)C=CC(=O)C[C@@H]2N1C(=O)OCc1ccccc1	i	i	7.1µM	i	i
CC1CCN(c2ccc(-c3cccc(NS(=O)(=O)c4cccs4)c3)nn2)CC1	i	nt	?	i	nt
